ABCB6 inh MLPCN = ABCB6 transporter inhibitors, primary screen, K562-ABCB6 cells, flow cytometry, MLPCN library | ATP-binding cassette sub-family B member 6 (Homo sapiens), Q9NP58 | K562-ABCB6 porphyrin accumulation, 1 h; hits give low values | fluorescence ratio to DMSO, % at 10 µM | 0.19% of 360,000 active | AID 602162, 2011;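 active means fluorescence ratio to DMSO below 75%, the collection mean minus 3 SD; inconclusive means too few cells collected in the well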;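 further: signal is porphyrin accumulated inside mitochondria; 100% equals median channel fluorescence of DMSO control wells; lower ratio means ABCB6 inhibition with less porphyrin fluorescence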
Target sequence (Q9NP58 whole entry, looked up): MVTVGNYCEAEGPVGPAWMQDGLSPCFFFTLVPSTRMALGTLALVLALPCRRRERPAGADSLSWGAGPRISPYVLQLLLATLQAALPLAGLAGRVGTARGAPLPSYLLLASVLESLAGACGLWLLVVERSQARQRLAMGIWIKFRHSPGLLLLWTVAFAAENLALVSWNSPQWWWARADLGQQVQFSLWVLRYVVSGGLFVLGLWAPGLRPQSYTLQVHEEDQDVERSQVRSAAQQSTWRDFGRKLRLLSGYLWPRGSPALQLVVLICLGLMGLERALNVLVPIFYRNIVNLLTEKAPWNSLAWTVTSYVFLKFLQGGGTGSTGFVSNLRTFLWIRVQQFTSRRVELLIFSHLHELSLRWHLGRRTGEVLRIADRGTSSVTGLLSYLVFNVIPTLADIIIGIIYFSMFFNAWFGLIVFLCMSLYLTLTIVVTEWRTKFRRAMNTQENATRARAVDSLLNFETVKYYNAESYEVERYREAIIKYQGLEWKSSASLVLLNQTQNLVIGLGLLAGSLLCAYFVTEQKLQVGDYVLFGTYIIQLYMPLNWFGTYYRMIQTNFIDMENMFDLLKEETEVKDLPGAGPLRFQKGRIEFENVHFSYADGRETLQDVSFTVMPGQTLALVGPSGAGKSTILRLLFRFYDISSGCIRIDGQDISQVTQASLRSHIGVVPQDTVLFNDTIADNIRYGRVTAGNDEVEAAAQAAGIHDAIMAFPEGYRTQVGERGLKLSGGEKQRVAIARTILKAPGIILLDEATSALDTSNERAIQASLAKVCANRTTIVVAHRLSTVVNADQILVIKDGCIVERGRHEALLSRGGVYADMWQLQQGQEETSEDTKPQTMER
Myeloid diff 2 = induction of myeloid progenitor differentiation, primary screen, cell-based, flow cytometry, MLPCN library | ER-HoxA9 myeloid progenitors, lysozyme-GFP differentiation | calls only at 10 µM | 1% of 360,000 active | AID 624256, 2012;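 active means normalized GFP-positive differentiation at or above the plate's own cutoff, the solvent-only control mean plus 3 SD; inconclusive means no clear call, values can overlap the other calls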;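 further: cells exposed to compound for four days before flow analysis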
Granule exo inh = LAMP-1 surface exposure blockers, TALL-104 cells – cell-based, flow cytometry, MLPCN library, primary screen; 0.66% of 360,000 active; TALL-104 LAMP-1 surface exposure; cells stimulated with thapsigargin and PMA; inhibition, % at 10 µM;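 active means inhibition above about 55%, limit read from the data; inconclusive means no clear call, values can overlap the other calls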
* = called active by the depositor; i = inactive; ? = inconclusive; . = no result shown; + = active, no number. Most compounds without a hit are left out; they make up all but 1.8% or so of the library.

SMILES | ABCB6 inh MLPCN | Myeloid diff 2 | Granule exo inh
Cc1ccc2[nH]c(C(=O)NN=C3CCCCC3)c(-c3ccccc3)c2c1 | 102 | + | 21
COC(=O)[C@]12CCCCC=C1N(CCc1ccc(OC)c(OC)c1)C(=O)[C@H](CC(=O)N1CCN(C(=O)C3CC3)CC1)C2 | . | i | -6
Cc1cc(/C=N/n2cnnc2)c(C)n1-c1ccc(OCc2ccc(F)cc2)cc1 | 95 | + | 2
COC(=O)C1=C(C)NC(=O)/C1=C\c1cc(C)n(-c2ccc(F)cc2)c1C | 97 | i | 104*
O=C(O)CCN1C(=O)/C(=C/c2ccc(-c3nc4ccccc4s3)o2)SC1=S | 91 | + | 98*
CCCCN(CCCC)Cc1cc(=O)oc2cc(C)c(Cl)cc12 | 101 | i | 4
CS(=O)(=O)N1CCC(C(=O)Nc2cc(Cl)cc(Cl)c2)CC1 | 99 | i | -4
OCCNc1ncnc2ccc(Br)cc12 | 70* | i | 2
CCc1ccc(C2=CC(c3cc(Br)ccc3F)n3ncnc3N2)cc1 (centres undefined) | 99 | + | 7
Clc1ccc(CNc2ccc(CNc3ncn[nH]3)cc2)c(Cl)c1 | 95 | i | 12
Cc1ccc2nc(-c3cccc(SC4CCCCC4)c3)c(NCc3ccccc3)n2c1 | 90 | ? | -4
COC(=O)/C=C1/S/C(=N/NC(=O)c2ccccc2OC)NC1=O | 103 | + | 0
COc1ccc(CNC(=O)[C@H](CCSC)NC(=O)N2CCn3c2nc2ccccc23)cc1 | 95 | i | 1
O=c1cnnc(Nc2cccc(F)c2)[nH]1 | 103 | + | 0
COc1cccc(CC2(CO)CCCN(Cc3ccccc3Cl)C2)c1 (centres undefined) | 95 | i | 10
CCOC(=O)CC12CN3CN(C1)CC(CC(=O)OCC)(C3)C2=O | 97 | + | 6
CCn1c(SCC(N)=O)nc2sc3c(c2c1=O)CCN(C)C3 | 97 | i | 1
CCCCCCNS(=O)(=O)c1ccc(NC(=O)C2CCCO2)cc1 (centres undefined) | 104 | i | 1
CCOC(=O)C1(CCCc2ccccc2)CCN(C(=O)c2ocnc2C)CC1 | 93 | i | 1
Fc1ccc(C2CCCCN2Cc2nc(CC3CC3)no2)cc1 (centres undefined) | 96 | i | -14
COc1ccccc1CNC(=O)c1c(N)n(CCCN2CCOCC2)c2nc3ccccc3nc12 | 108 | ? | 72*
COCCCNCCCOc1ccc(C)cc1Br | 99 | + | -1
Oc1ccc(Oc2ccc(Oc3ccc(O)cc3)cc2)cc1 | 99 | + | 8
COc1ccc(C=NNC(=O)c2ccccc2NS(=O)(=O)c2cccs2)cc1O | 97 | i | 0
CCN(CC)CC(O)COC(c1ccccc1)c1ccccc1 (centres undefined) | 96 | i | -4
SMILES | ABCB6 inh MLPCN | Myeloid diff 2 | Granule exo inh
CCCCCCCCCCOC(=O)Cn1c(COc2ccccc2OC)[n+](C)c2ccccc21 | 87 | i | 89*
COc1ccc(OC)c(CNC(=O)CCCc2cn(C)c3ccccc23)c1 | 103 | i | -1
Cc1oc(-c2ccccc2F)nc1CS(=O)(=O)CC(=O)NC1CCCC1 | 89 | i | 0
C[C@H](O)[C@@H]1C(=O)N2CCc3c([nH]c4ccccc34)[C@@H]2C[C@@H]1N(C)S(=O)(=O)c1ccccc1 | 103 | i | -1
c1ccc(CCCN2CCN(c3ccccc3)CC2)cc1 | 101 | . | -2
Cc1cc2c3c([nH]c2cc1S(=O)(=O)NCCCOC(C)C)CC(C)(C)CC3=O | 97 | i | -3
COc1ccc(S(=O)(=O)Cc2ccccc2)cc1N | 107 | + | 0
Cc1ccc(N2C(=O)/C(=C/c3cccnc3)SC2=S)cc1 | 93 | i | -2
COc1ccc(CCN2CC(C(=O)N(C)Cc3cccnc3)CC2=O)cc1OC (centres undefined) | 106 | i | -3
Cc1cc(C(F)(F)F)c(C#N)c(SCC(=O)Nc2nc3ccccc3s2)n1 | 286 | + | 3
COc1ccc(C2=NN(S(C)(=O)=O)C(c3cccs3)C2)cc1 (centres undefined) | 99 | i | -3
COc1ccc(OC)c(CN2C(=O)c3ccccc3C2c2nnnn2C2CCCC2)c1 (centres undefined) | 100 | i | -10
Cc1ccccc1C1C(C#N)=C2N=C(N)c3ccccc3N2C2=C1C(=O)CCC2 (centres undefined) | 94 | i | -5
O=C(Nc1nnc(S(=O)(=O)N2CCCCCC2)s1)c1ccccc1F | 91 | i | 1
CCN(CC)S(=O)(=O)c1cccc(NC(=O)COC(=O)c2[nH]c(C)c(C(C)=O)c2C)c1 | 95 | i | 5
C[N+](C)(C)CC(=O)N1CCN(c2ccc3ccccc3n2)CC1 | 99 | i | 8
O=C(NCC1CCCO1)c1ccc(NS(=O)(=O)c2cccc([N+](=O)[O-])c2)cc1 (centres undefined) | 98 | i | 0
CCn1c(SCC(=O)Nc2ccc(NC(=O)c3ccco3)c(OC)c2)nc2ccccc2c1=O | 99 | i | 0
c1ccc(CN2CCCC3(CCCN(Cc4nc(CC5CC5)no4)C3)C2)cc1 (centres undefined) | 95 | i | 2
COc1cc(/C=C2\COC/C(=C\c3ccc(O)c(OC)c3)C2=O)ccc1O | 100 | ? | 64*
COc1cc(/C=N\NC(=O)c2cccnc2)ccc1OC(=O)c1ccccc1Cl | 97 | i | 1
Cc1cccc(Nc2nc(N)nc(-c3oc4ccccc4c3C)n2)c1 | 97 | + | 12
Cc1ccc(S(=O)(=O)/N=C(\Sc2ccccc2)c2ccccc2)cc1 | 103 | i | 65*
CCN1C(=O)[C@H]2[C@@H](c3ccc(C)cc3)N[C@]3(CCCN(Cc4ccccc4)C3=O)[C@H]2C1=O | 100 | i | -2
CCOc1ccc(OCc2ccc(C(=O)NC(C)(C)C)o2)cc1 | 92 | i | 19
SMILES | ABCB6 inh MLPCN | Myeloid diff 2 | Granule exo inh
CCCc1ccc(C(=O)NNc2ccccc2F)cc1 | 100 | i | -3
S=C(Nc1ccccn1)Nc1ccccc1Cl | 102 | i | -4
CSc1ccc(/C=c2\s/c(=C\C(=O)C(C)(C)C)n(CC(=O)NCCC3=CCCCC3)c2=O)cc1 | 98 | i | 2
C=CCOc1cccc(C2C(C(=O)c3ccc(C)o3)=C(O)C(=O)N2c2nccs2)c1 (centres undefined) | 85 | + | 3
CCOC(=O)c1c(-c2ccccc2)oc2ccc(OC(C)C(=O)O)cc12 (centres undefined) | 95 | i | -5
Cc1ccc(NC2c3ccccc3C(=O)N2CCN2CCOCC2)cc1 (centres undefined) | 100 | i | 0
CC(C)C(NC(=O)c1c(F)cccc1F)C(=O)OCN1C(=O)c2ccccc2C1=O (centres undefined) | 105 | i | -6
CN(C)c1ccc([C@@H]2[C@@H]([N+](=O)[O-])[C@H]3C=Cc4ccccc4N3[C@H]2C(=O)c2ccc(Cl)cc2)cc1 | 186 | i | -3

Bioassay records: PubChem BioAssay, NMMLSC
